# Measurements taken from PubChem BioAssay AID743131 (Broad Institute, 2013).
# Potency and affinity values are given separately. Inconclusive results are not listed. Entries that show only a call come without a potency. Calls of active or inactive are those of the source.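 How the source made its calls: active means cell viability loss with a fitted half-maximal concentration at or below twice the top valid dose; inconclusive means flat curve losing 30 to 70% viability, or a poor fit; inactive means the rest.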
# Experiment: HEK293 cell cytotoxicity, dose response, cytotoxicity control, ATP luminescence, dry powder, set 3 (AID 743131)
# Conditions: HEK293T viability, ATP luminescence CellTiter-Glo, 72 h; series mostly up to 26 µM
row,Structure (SMILES),outcome
1,CCOC(=O)c1c(-c2ccc(F)cc2)csc1NC(=O)CN1CCN(C)CC1,inactive
2,Fc1ccccc1OCCn1c(=S)[nH]c2ccccc21,inactive
3,O=c1[nH]c2ccccc2n1CCOc1ccccc1,inactive
4,Cc1ccc(OCCn2c(=S)[nH]c3ccccc32)cc1,inactive
5,Fc1cccc2c1[nH]c(=S)n2CCOc1ccccc1,inactive
6,S=c1[nH]c2ccccc2n1CCOc1ccc(Cl)cc1,inactive
7,S=c1[nH]c2cccc(Cl)c2n1CCOc1ccccc1,inactive
8,CCOC(=O)c1c(-c2ccc(F)cc2)csc1NC(=O)CN1CCN(CC)CC1,inactive
9,CCOc1ccc(OCCn2c(=S)[nH]c3ccccc32)cc1,inactive
10,S=c1[nH]c2ccccc2n1CCOc1ccccc1,inactive
11,Cc1ccc(OCCn2c(C)nc3ccccc32)cc1,inactive
12,COC(=O)C1=C(C)N(Cc2ccc(Cl)cc2)C(=S)NC1c1ccc(Br)cc1 (stereo not given),inactive
13,Cc1ccc(OCCn2cnc3ccccc32)cc1,inactive
14,CCOC(=O)c1c(-c2ccc(C(C)(C)C)cc2)csc1NC(=O)CN1CCN(C)CC1,inactive
15,Cc1ccc(OCCn2c(SCCO)nc3ccccc32)c(C(C)C)c1,inactive
16,COC(=O)C1=C(C)N(Cc2ccc(Br)cc2)C(=S)NC1c1ccc(OC)cc1 (stereo not given),inactive
17,COC(=O)C1=C(C)N(Cc2ccc(F)cc2)C(=S)NC1c1cccc(F)c1 (stereo not given),inactive
18,Cc1ccc2c(c1)[nH]c(=S)n2CCOc1ccccc1,inactive
19,CCOC(=O)c1c(-c2ccc(OC)cc2)csc1NC(=O)CN(C)CC(=O)N(C)C,inactive
20,COC(=O)C1=C(C)N(Cc2ccc(Br)cc2)C(=S)NC1c1ccc(F)cc1 (stereo not given),inactive
